Results from PubChem BioAssay AID1945 (The Scripps Research Institute Molecular Screening Center, 2009).
Hit rate of the full screen: of about 1,600 compounds, about 65 (4%) were called active. Cut-off read from the data, not from the text of the source: active = inhibition above about 37%; inactive = the rest. These entries were drawn from the full list.

assay: compounds displacing fluorescent DNA intercalator, artefact control for HCV NS3 helicase inhibitor project, biochemical, FID fluorescence, triplicate (AID 1945); conditions: DNA fluorescent intercalator displacement, at 7.9 µM, active compounds read high;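 note: 0% = vehicle and 100% = reference compound; higher means more displacement of ethidium bromide from the DNA hairpin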

inhibition, inactive:
Cc1ccc(C2=N/C(=C\c3ccc(OS(=O)(=O)c4ccc(C)cc4)cc3)C(=O)O2)cc1 -12.6%, COCCNC(=O)Nc1ccc2nc(-c3ccco3)c(-c3ccco3)nc2c1 18.2%, O=C1N/C(=C/c2cccn2-c2ccccc2)C(=O)N1c1cccc(Cl)c1 12.2%, Cc1ccc(/C=C/C(=O)Nc2ccc([N+](=O)[O-])c(NC(=O)/C=C/c3ccc(C)o3)c2)o1 33.4%, O=C(CCCN1C(=O)/C(=C\c2ccco2)SC1=S)Nc1cccc2ccccc12 6.79%, CCOc1ccc(C2C3=C(CCCC3=O)N(CC(=O)O)C3=C2C(=O)CCC3)cc1 7.44%, CC(=O)Oc1cccc(N2C(=O)CC(Nc3ccc(N4CCOCC4)cc3)C2=O)c1 (stereo not drawn) -9.25%, O=c1[nH]c(/C=C\c2cccc(C(F)(F)F)c2)nc(O)c1[N+](=O)[O-] -2.48%, CS(=O)(=O)c1ccc2c(c1)SC1=NC(=O)/C(=C/c3ccco3)C(=N)N12 -2.29%, Cc1ccc(C2Nc3cccc4cccc(c34)N2)cc1 17.1%, Brc1ccccc1C1Nc2cccc3cccc(c23)N1 12.8%, CS/C(=C\C(=O)c1ccco1)Nc1ccccc1Cl -4.94%, COc1ccc(C)cc1-n1nnnc1SCC(=O)c1cc(C)n(Cc2ccco2)c1C -39%, COc1cc(C2CC(=O)N3CN(Cc4ccccc4)CSC3=C2C#N)ccc1OCc1ccccc1 (stereo not drawn) -15.9%, Cc1ccc(C)c(-n2c(SCC(=O)O)nc3sc4c(c3c2=O)CCCC4)c1 -27.8%, Cc1ccc(S(=O)(=O)NCCC(c2ccccc2)c2ccccc2)cc1C(=O)O -24.5%, CCOC(=O)C1=C(O)/C(=C/c2cc(C)n(-c3ccccc3)c2C)N=C1C -10.6%, COc1cccc(C(=O)CC(=O)C(=O)Nc2ccc([N+](=O)[O-])cc2C)c1 2.14%, COc1ccc(OCC(=O)Nc2nnc(-c3ccco3)s2)cc1 -1.45%, O=C(c1cccc(-n2cccc2)c1)N1CCN(S(=O)(=O)c2ccc(F)cc2)CC1 -4.45%, CC1=NN(c2ccc(Cl)c(C(=O)O)c2)C(=O)/C1=C/c1ccc(-c2ccccc2[N+](=O)[O-])o1 15.8%, Cc1cccc(NC(=O)c2sc3nc4c(c(-c5ccco5)c3c2N)CCC4)c1 -11.3%, CC(Oc1ccccc1)C(=O)Nc1oc(-c2ccco2)c(-c2ccco2)c1C#N (stereo not drawn) 13.9%
